In PubChem BioAssay (NCI) one finds growth data, which are given here for 15 compounds.

Compounds without any hit were thinned out: in the full panel of roughly 83,000, 20% have a hit.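 Note: values are percent growth. 100 is the growth of untreated cells, values between 100 and 0 indicate rising inhibition; between -100 and 0 indicates cell death.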 Unmarked numbers belong to inactive results. Active and inactive are the calls of the source. How the source made its calls: active means growth percent below 10; inactive means the rest.

In the assay the test system is HL-60(TB) leukemia. Briefly: NCI-60 one-dose screen, 48 h (100 = growth as untreated, 0 = no growth, -100 = all killed). Conditions: 10 µM unless noted.
For the compound `CCOP(=O)(OCC)/C(=C\N1C(=O)CC(=O)NC1=S)C(=O)OC`, the growth was 103%.

Take `O=C1C=CC(=O)N1c1ccc(Cc2ccc(N3C(=O)C=CC3=O)cc2)cc1`: the growth was 9.02% (active).

For the compound `Nc1nc2c(s1)CCc1c-2c(Br)n(Cc2ccccc2)c1Br`, the growth is 51.6%.

Regarding `COc1cc(NC(=O)C2=C(C)NC(C)=C(C(=O)Nc3cc(OC)c(Cl)cc3OC)C2c2cccc([N+](=O)[O-])c2)c(OC)cc1Cl`, the growth was 15.5%.

On to `CCCCCCCCn1ccc2cc(NC(=O)CN=[N+]=[N-])ccc21`, for which the growth is 102%.

`O=c1n(CC2CO2)c(=O)n(CC2CO2)c(=O)n1CC1CO1` (stereo not given): the growth was 20.4%.

Consider `CCNc1ccc(-c2nc3ccccc3n3cccc23)cc1`, for which the growth is 86%.

Regarding `C/C(=C\c1ccc([N+](=O)[O-])cc1)C(=O)O`, the growth is 105%.

As for `O=C1Nc2ccccc2/C1=C/c1cccn1CCCCCCn1c2ccccc2c(=O)c2ccccc21`, the growth is 54.5%.

For the compound `COc1ccc(C(=O)/C=C/c2ccc(C)cc2)cc1S(N)(=O)=O`, the growth was 56.2%.

`COc1ccc(-c2c(N)n[nH]c2-c2ccc(Cl)cc2O)cc1OC`: the growth is 91.9%.

`O=C(Nc1ccc(F)cc1)c1cc([N+](=O)[O-])ccc1O`: the growth is 59.6%.

For the compound `COc1cc(C(=O)n2nc(N3CCOCC3)c3cc(-n4cccc4)ccc32)cc(OC)c1OC`, the growth was 61.6%.

For the compound `COc1cccc(-c2nc3sccn3c2-c2ccnc(NCCNC(=O)Nc3cccc(C(F)(F)F)c3)n2)c1`, the growth was 62.8%.

As for `CSc1nc(N)c2c(n1)NC(c1ccccc1)C1CCc3ccccc3C1=N2` (stereo not given), the growth is 26.4%.
